Results published in the supplement of paper PMC8728848.
The full list was thinned out, with the strongest signals kept by preference.

Legend:
Experiment in all cases: glycan array binding signal (z-score within array); higher = stronger binding
Conditions in all cases: glycan notation: IUPAC condensed, linker removed
[1] = biological target: GlcNAc(b1-3)Gal(b1-4)GlcNAc(b1-3)Gal(b1-4)GlcNAc(b1-2)Man(a1-3)[GlcNAc(b1-3)Gal(b1-4)GlcNAc(b1-3)Gal(b1-4)GlcNAc(b1-2)Man(a1-6)]Man(b1-4)GlcNAc(b1-4)[Fuc(a1-6)]GlcNAc
Outline: (§1)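 The Consortium for Functional Glycomics database supplied 3228 glycan arrays, of which those lacking an available protein sequence were dropped. The binding signal, a within-array Z-score, was averaged across arrays of the same protein sequence and across linkers. Negative scores can be read as non-binding.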

[2] = biological target: GlcNAc(b1-3)Gal(b1-4)GlcNAc(b1-3)Gal(b1-4)GlcNAc(b1-3)Gal(b1-4)GlcNAc(b1-2)Man(a1-3)[GlcNAc(b1-3)Gal(b1-4)GlcNAc(b1-3)Gal(b1-4)GlcNAc(b1-3)Gal(b1-4)GlcNAc(b1-2)Man(a1-6)]Man(b1-4)GlcNAc(b1-4)GlcNAc
Outline: as §1

[3] = biological target: GlcNAc(b1-3)Gal(b1-4)GlcNAc(b1-3)Gal(b1-4)GlcNAc(b1-3)Gal(b1-4)GlcNAc(b1-2)Man(a1-3)[GlcNAc(b1-3)Gal(b1-4)GlcNAc(b1-3)Gal(b1-4)GlcNAc(b1-3)Gal(b1-4)GlcNAc(b1-2)Man(a1-6)]Man(b1-4)GlcNAc(b1-4)[Fuc(a1-6)]GlcNAc
Outline: as §1

[4] = biological target: GlcNAc(b1-3)Gal(b1-4)GlcNAc(b1-3)Gal(b1-4)GlcNAc(b1-3)Gal(b1-4)GlcNAc(b1-3)Gal(b1-4)GlcNAc(b1-2)Man(a1-3)[GlcNAc(b1-3)Gal(b1-4)GlcNAc(b1-3)Gal(b1-4)GlcNAc(b1-3)Gal(b1-4)GlcNAc(b1-3)Gal(b1-4)GlcNAc(b1-2)Man(a1-6)]Man(b1-4)GlcNAc(b1-4)GlcNAc
Outline: as §1

[5] = biological target: GlcNAc(b1-3)Gal(b1-4)GlcNAc(b1-3)Gal(b1-4)GlcNAc(b1-3)Gal(b1-4)GlcNAc(b1-3)Gal(b1-4)GlcNAc(b1-2)Man(a1-3)[GlcNAc(b1-3)Gal(b1-4)GlcNAc(b1-3)Gal(b1-4)GlcNAc(b1-3)Gal(b1-4)GlcNAc(b1-3)Gal(b1-4)GlcNAc(b1-2)Man(a1-6)]Man(b1-4)GlcNAc(b1-4)[Fuc(a1-6)]GlcNAc
Outline: as §1

[6] = biological target: GlcNAc(b1-3)Gal(b1-4)GlcNAc(b1-3)Gal(b1-4)GlcNAc(b1-3)Gal(b1-4)GlcNAc(b1-3)Gal(b1-4)GlcNAc(b1-2)[GlcNAc(b1-3)Gal(b1-4)GlcNAc(b1-3)Gal(b1-4)GlcNAc(b1-3)Gal(b1-4)GlcNAc(b1-3)Gal(b1-4)GlcNAc(b1-6)]Man(a1-6)[GlcNAc(b1-3)Gal(b1-4)GlcNAc(b1-3)Gal(b1-4)GlcNAc(b1-3)Gal(b1-4)GlcNAc(b1-3)Gal(b1-4)GlcNAc(b1-2)Man(a1-3)]Man(b1-4)GlcNAc(b1-4)[Fuc(a1-6)]GlcNAc
Outline: as §1

[7] = biological target: GlcNAc(b1-3)Gal(b1-4)GlcNAc(b1-3)[GlcNAc(b1-3)Gal(b1-4)GlcNAc(b1-3)]GalNAc
Outline: as §1

[8] = biological target: GlcNAc(b1-3)Gal(b1-4)GlcNAc(b1-6)[Gal(b1-3)]GalNAc
Outline: as §1

[9] = biological target: GlcNAc(b1-4)Gal(b1-4)GlcNAc
Outline: as §1

[10] = biological target: GlcNAc(b1-6)Gal(b1-4)GlcNAc
Outline: as §1

[11] = biological target: GlcNAc(b1-6)GalNAc
Outline: as §1

[12] = biological target: Man(a1-2)Man(a1-3)[Man(a1-6)]Man(a1-6)[Man(a1-2)Man(a1-3)]Man(b1-4)GlcNAc(b1-4)GlcNAc
Outline: as §1

[13] = biological target: Man(a1-3)[Man(a1-6)]Man(b1-4)GlcNAc(b1-4)GlcNAc
Outline: as §1

[14] = biological target: Man(a1-3)[Man(a1-6)]Man(b1-4)GlcNAc(b1-4)[Fuc(a1-6)]GlcNAc
Outline: as §1

[15] = biological target: Neu5Ac(a2-3)Gal(b1-3)[Fuc(a1-4)]GlcNAc
Outline: as §1

[16] = biological target: Neu5Ac(a2-3)Gal(b1-3)[GlcNAc(b1-6)]GalNAc
Outline: as §1

[17] = biological target: Neu5Ac(a2-3)Gal(b1-4)GlcNAc(b1-2)Man(a1-3)[Neu5Ac(a2-3)Gal(b1-4)GlcNAc(b1-2)Man(a1-6)]Man(b1-4)GlcNAc(b1-4)[Fuc(a1-6)]GlcNAc
Outline: as §1

[18] = biological target: Neu5Ac(a2-3)Gal(b1-4)GlcNAc(b1-2)[Neu5Ac(a2-3)Gal(b1-4)GlcNAc(b1-4)]Man(a1-3)[GlcNAc(b1-4)][Neu5Ac(a2-3)Gal(b1-4)GlcNAc(b1-4)Man(a1-6)]Man(b1-4)GlcNAc(b1-4)GlcNAc
Outline: as §1

[19] = biological target: Neu5Ac(a2-3)Gal(b1-4)GlcNAc(b1-3)Gal(b1-4)GlcNAc
Outline: as §1

[20] = biological target: Neu5Ac(a2-3)Gal(b1-4)GlcNAc(b1-3)Gal(b1-4)GlcNAc(b1-2)Man(a1-3)[Neu5Ac(a2-3)Gal(b1-4)GlcNAc(b1-3)Gal(b1-4)GlcNAc(b1-2)Man(a1-6)]Man(b1-4)GlcNAc(b1-4)GlcNAc
Outline: as §1

[21] = biological target: Neu5Ac(a2-3)GalNAc(b1-4)GlcNAc
Outline: as §1

[22] = biological target: Neu5Ac(a2-6)Gal(b1-4)GlcNAc(b1-2)Man(a1-3)Man(b1-4)GlcNAc(b1-4)GlcNAc
Outline: as §1

[23] = biological target: Neu5Ac(a2-6)Gal(b1-4)GlcNAc(b1-2)Man(a1-3)[Neu5Ac(a2-3)Gal(b1-4)GlcNAc(b1-2)Man(a1-6)]Man(b1-4)GlcNAc(b1-4)GlcNAc
Outline: as §1

[24] = biological target: Neu5Ac(a2-6)Gal(b1-4)GlcNAc(b1-2)Man(a1-6)[GlcNAc(b1-2)Man(a1-3)]Man(b1-4)GlcNAc(b1-4)GlcNAc
Outline: as §1

[25] = biological target: Neu5Ac(a2-8)Neu5Ac(a2-3)Gal(b1-4)Glc
Outline: as §1

[26] = biological target: Neu5Gc(a2-3)Gal(b1-3)GlcNAc
Outline: as §1

[27] = biological target: Neu5Gc(a2-3)Gal(b1-4)GlcNAc
Outline: as §1

[28] = biological target: Neu5Gc(a2-8)Neu5Gc(a2-6)Gal(b1-4)GlcNAc
Outline: as §1

B1: PpFlo2 (Pichia pastoris) (protein)
chain: MGSSHHHHHHSSGLVPRGSHMDDSGNGDNSDTAYGCDITTNAVDGFDATIYQYNANDLRLIRDPTFMSTGYLGRNVLNKISGVTVPGFNIWNPSSRTATVYGVKNVNYYNMVLELKGYFKADVSGDYKLTLSHIDDSSMLFFGKETAFKCCDAGSIPLNEAPTDYSLFTIKPSNQVNSEVISATQYLEAGKYYPVRIVFVNALERARFDFKLTIPSGAVLDDFQNYIYQFGDLDENSCHE
- glycan array binding signal (z-score) [1]: 6.15
- glycan array binding signal (z-score) [2]: 4.24
- glycan array binding signal (z-score) [3]: 7.22
- glycan array binding signal (z-score) [4]: 7.34
- glycan array binding signal (z-score) [5]: 7.63
- glycan array binding signal (z-score) [6]: 4.18
- glycan array binding signal (z-score) [7]: 4.33
- glycan array binding signal (z-score) [8]: 2.11
- glycan array binding signal (z-score) [9]: 0.414
- glycan array binding signal (z-score) [10]: 0.578
- glycan array binding signal (z-score) [11]: 0.967
- glycan array binding signal (z-score) [12]: -0.276
- glycan array binding signal (z-score) [13]: 0.074
- glycan array binding signal (z-score) [14]: -0.248
- glycan array binding signal (z-score) [15]: -0.304
- glycan array binding signal (z-score) [16]: 0.351
- glycan array binding signal (z-score) [17]: -0.271
- glycan array binding signal (z-score) [18]: -0.271
- glycan array binding signal (z-score) [19]: -0.293
- glycan array binding signal (z-score) [20]: -0.239
- glycan array binding signal (z-score) [21]: -0.302
- glycan array binding signal (z-score) [22]: -0.293
- glycan array binding signal (z-score) [23]: -0.271
- glycan array binding signal (z-score) [24]: 2.77
- glycan array binding signal (z-score) [25]: -0.301
- glycan array binding signal (z-score) [26]: -0.301
- glycan array binding signal (z-score) [27]: -0.299
- glycan array binding signal (z-score) [28]: -0.273
